# Source: PubChem (National Center for Advancing Translational Sciences (NCATS))
# GCN5L2 inh: inhibitors of human GCN5L2 histone acetyltransferase; GCN5L2 HAT assay, ThioGlo1 CoA-SH fluorescence; 390,000 compounds, 0.21% hits; Potency, µM (series often up to 58.9 µM), for the others: top-dose activity change, negative = inhibition, hits mostly inhibitors; Q92830
# Target sequence (Q92830 whole entry, looked up): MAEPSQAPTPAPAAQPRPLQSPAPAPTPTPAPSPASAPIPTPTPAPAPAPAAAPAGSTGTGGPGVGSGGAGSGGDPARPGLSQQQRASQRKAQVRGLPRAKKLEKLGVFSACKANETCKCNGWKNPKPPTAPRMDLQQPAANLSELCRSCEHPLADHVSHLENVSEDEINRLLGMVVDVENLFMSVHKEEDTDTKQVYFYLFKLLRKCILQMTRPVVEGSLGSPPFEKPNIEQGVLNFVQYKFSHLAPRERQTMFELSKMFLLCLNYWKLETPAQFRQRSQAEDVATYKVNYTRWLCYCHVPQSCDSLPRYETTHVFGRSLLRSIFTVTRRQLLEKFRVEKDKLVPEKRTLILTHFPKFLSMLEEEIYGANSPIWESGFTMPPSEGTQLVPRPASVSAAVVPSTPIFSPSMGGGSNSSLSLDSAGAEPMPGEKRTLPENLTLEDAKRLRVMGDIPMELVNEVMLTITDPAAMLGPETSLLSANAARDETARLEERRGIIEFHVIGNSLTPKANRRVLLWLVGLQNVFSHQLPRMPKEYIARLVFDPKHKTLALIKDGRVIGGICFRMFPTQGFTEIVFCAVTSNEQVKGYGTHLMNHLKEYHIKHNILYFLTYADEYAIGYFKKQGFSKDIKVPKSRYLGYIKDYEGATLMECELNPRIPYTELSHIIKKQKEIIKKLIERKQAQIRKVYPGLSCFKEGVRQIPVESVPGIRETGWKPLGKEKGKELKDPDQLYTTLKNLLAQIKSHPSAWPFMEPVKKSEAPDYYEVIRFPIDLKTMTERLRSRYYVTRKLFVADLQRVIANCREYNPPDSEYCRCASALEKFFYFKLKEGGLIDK
#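 Enzyme at 20nM final was mixed with library compounds for 15 min at room temperature. Peptide H3(1-25) at 75uM, acetyl-CoA at 70uM and ThioGlo1 at 50uM were then added. Plates were read immediately and after 20 min (Ex340nm/Em540nm).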
# DT40 TDP1 no CPT: qHTS for Inhibitors of human tyrosyl-DNA phosphodiesterase 1 (TDP1): qHTS in cells in absence of CPT | Potency, µM (titrated, usually from 46.2 µM), inactives show top-dose activity change, negative = growth inhibition, actives largely listed as inhibitors | DT40 Tdp1-/- hTDP1 cells, no CPT, ATP luminescence, 48 h | 420,000 compounds, 15% hits; also: nearly all actives have a fitted effect of over 55% in size
#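 Growth kinetics read by CellTiter-Glo luminescence after ≥48 hr at 37 °C. Cells: DT40 Tdp1-/- stably carrying human TDP1, 400 per well, compound exposure in the absence of CPT (DMSO vehicle).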
# PLK1 PBD block: blocks phosphopeptide binding to human PLK1 polo-box domain; AID 720504; Plk1 PBD binding of FITC phosphopeptide, fluorescence polarization; 360,000 compounds, 2.8% hits; P53350; Potency, µM, for the others: max response, negative = inhibition, usual class: inhibitors; also: series mostly up to about 57 µM; nearly all actives have a fitted effect of over 65% in size
# TDP1 block: TDP1 (human) enzyme inhibition | Q9NUW8 | recombinant TDP1, AlphaScreen DNA substrate cleavage | Potency, µM (titrated, usually from 130 µM), for inactives: at the top dose activity change, negative = inhibition, actives largely listed as inhibitors | 350,000 compounds, 0.28% hits; also: nearly all actives have a fitted effect of over 40% in size
#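 Signal: AlphaScreen proximity between streptavidin donor and anti-FITC acceptor beads on intact substrate. Reaction: Tdp1 1 nM, substrate 15 nM final, 5 min RT after 15 min compound preincubation.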
# TDP1 cell CPT: growth inhibition of DT40 Tdp1-/-;hTDP1 cells with camptothecin (screen for TDP1 inhibitors). 420,000 compounds, 12% hits. AID 686979. chicken DT40 Tdp1-/-;hTDP1 cells + 20 nM CPT, ATP luminescence, 48 h. Potency, µM (doses to about 46.2 µM), for the others: top-dose activity change, negative = growth inhibition, actives largely listed as inhibitors; also: nearly all actives have a fitted effect of over 55% in size
#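 Chicken DT40 Tdp1-/- cells complemented with human TDP1, 400 cells/well, exposed to compounds plus 20 nM camptothecin for at least 48 h at 37 C; viability read as ATP content by CellTiter-Glo luminescence.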
# VDR inhibitor: blocks the human vitamin D receptor; P11473; VDR-SRC2-3 peptide fluorescence polarization, 2 h; Potency, µM, for inactives: max response, negative = inhibition, usual class: inhibitors; 400,000 compounds, 0.93% hits
#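 Compounds are added to VDR with labelled SRC2-3 coactivator peptide and held 2 h at room temperature. Inhibition of the VDR–peptide interaction is then read as a change in fluorescence polarization.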
# Numbers without * were called inactive; ? = inconclusive; / = not tested or not shown; ! = repeats disagree; [ ] = dose if it differs, or a comment. In the library only some 18% were active in any assay of this set; here they are far more common. Calls follow the shape of the dose curve; as a rule, active = well fitted curve in the direction sought with a large enough effect; inconclusive = small, poorly fitted or top-dose-only effect, or another doubt; inactive = no such curve, though single readings can be large; an effect the other way counts as inactive or inconclusive. % is scaled to controls: 0 for no effect and ±100 for the full control effect; potency is read from the fitted curve at half-maximal effect.
SMILES,GCN5L2 inh,DT40 TDP1 no CPT,PLK1 PBD block,TDP1 block,TDP1 cell CPT,VDR inhibitor
Cc1c(C#N)c(N=CN(C)C)c(C(=O)c2ccc(Br)cc2)n1-c1ccc(Cl)cc1,-17%,?,-8%,9%,11µM*,5%
O=C(NCCS(=O)(=O)N1CCN(c2ccccc2F)CC1)C(c1ccccc1)c1ccccc1,3%,-20%,/,2%,-7%,16%
COc1ccc(C(=O)NNC(=O)c2cccs2)cc1S(=O)(=O)N1CCOCC1,-1%,4%,0%,0%,2%,9%
CCOc1ccc(N/C(=N/c2nc(C)cc(C)n2)NC(C)=O)cc1,0%,?,-5%,/,-15%,4%
CN1CCN(S(=O)(=O)c2ccc(Sc3nnnn3-c3ccccc3)c([N+](=O)[O-])c2)CC1,2%,3.3µM*,-11%,3%,2.9µM*,-23%
Cc1ccccc1CNC(=O)CCC(=O)N1CCSc2ccccc21,1%,?,/,-8%,?,3%
CCOC(=O)C1(Cc2ccccc2)CCN(Cc2ccc(COC)o2)CC1,-16%,?,-4%,3%,12µM*,-4%
CCCCCCCCCCCCCC(=O)O[C@H](CC(=O)O)C[N+](C)(C)C,-14%,-21%,/,-4%[56.1 µM],?,?
CCCN1C(=O)c2cc(C(=O)Nc3cccc(C(C)=O)c3)ccc2C1Nc1cccc(C(C)=O)c1 (stereo not given),-18%,15µM*,-10%,/,8.2µM*,-19%
COc1ccc(Cc2nnc(NCCO)[nH]c2=O)cc1,1%,20%,4%,1%,-1%,-3%
CCC(C)Sc1nc2c(c(=O)[nH]c(=O)n2C)n1CC(O)COc1ccccc1C (stereo not given),-15%,?,11µM*,8%,-30%,16%
COc1cc2cc(C(=O)NC(C)c3cccc4ccccc34)c(N)nc2cc1OC (stereo not given),/,16µM*,-4%,/,26µM*,/
CCCn1cc(S(=O)(=O)c2ccc(Cl)cc2)c(=O)c2cc(OC)ccc21,3%,23µM*,3µM*,1%,16µM*,?
CCOC(=O)C1=CC[C@@H](c2ccc(F)cc2)N(S(=O)(=O)c2ccc(C)cc2)[C@H]1c1ccccc1,/,23µM*,-10%,/,16µM*,/
CCCn1c(SCC(=O)c2cc(C)n(-c3cc(C)on3)c2C)n[nH]c1=O,-9%,?,-2%,2%,?,1%
CCOC(=O)CN(C(=O)CSc1nnc(-c2cccc(OC)c2)o1)c1ccc(F)cc1,-6%,16µM*,-11%,-8%,?,15%
C/C(=N\NC(=O)Cn1c(C)nc2ccccc21)c1cccs1,1%,21µM*,-1%,0%,15µM*,-26%
CCOC(=O)C1CCCN(C(=O)c2ccc(Cl)c(S(=O)(=O)N3CCc4ccccc43)c2)C1 (stereo not given),/,13µM*,-12%,/,?,-3%
COc1ccccc1NC(=O)N1CC(=O)Nc2sc3c(c2C1c1ccccc1)CCCC3 (stereo not given),-8%,18µM*,/,3%,23µM*,6%
CNc1nc(NCc2ccco2)c2ccccc2n1,/,16µM*,/,/,10µM*,/
CSc1ccc(CCNC(=O)CCCn2c(=O)c3cccn3c3ccccc32)cc1,-11%,18µM*,/,9%,?,11%
CCC(=O)N[C@@H]1c2ccccc2C2(CCN(Cc3[nH]c4c(Cl)cccc4c3C)CC2)[C@H]1OC,/,-26%,/,/,-14%,/
O=C(NCc1ccccc1Cl)c1nnc(Cc2ccc(Cl)cc2)o1,-6%,-16%,/,-9%[12.3 µM],-1%,-5%
CC(=O)Oc1ccc(C2(C)CC(C)(C)NC(=S)N2C)c(OC(C)=O)c1 (stereo not given),-2%,3%,0%,5%,-9%,-24%
CC1Sc2ccc(C(=O)N(CCc3ccccc3)Cc3ccccc3)cc2NC1=O (stereo not given),/,?,3%,/,21µM*,/
SMILES,GCN5L2 inh,DT40 TDP1 no CPT,PLK1 PBD block,TDP1 block,TDP1 cell CPT,VDR inhibitor
COCCNc1nc(-c2cc(F)ccc2C)c2sc(-c3ccccc3)cc2n1,/,15µM*,-7%,/,26µM*,/
CC(OC(=O)c1cccc(S(=O)(=O)N(C)C)c1)C(=O)NCC(=O)Nc1ccc(F)c(F)c1F (stereo not given),/,?,-7%,/,3%,0%
Cn1nnnc1SCC(=O)N1c2ccccc2Sc2ccccc21,-6%,15µM*,-1%,1%,10µM*,-11%
Cc1ccc(-c2cc(NC(=O)COc3c(C)cc(C)cc3C)on2)cc1,-6%,2%,/,-4%,-3%,3%
O=C(Nc1sc2c(c1C(=O)NCC(O)CO)CCCC2)c1ccccc1 (stereo not given),/,8%,-3%,/,21%,6%
CCOC(=O)C1=CC[C@@H](c2cc(OC)c(OC)c(OC)c2)N(S(=O)(=O)c2ccc(C)cc2)[C@H]1C(=O)OCC,-4%,?,-3%,1%,26µM*,-27%
O=C(NCC(=O)N1CC=C(c2ccccc2)CC1)c1ccc(OC(F)F)cc1,-13%,7.3µM*,-7%,-1%,7.3µM*,-13%
c1cncc(-c2nc(NCc3ccco3)c3ccccc3n2)c1,?,?,-3%,8%,-25%,1%
CC1CCCN(CCOc2ccc(Br)cc2)C1 (stereo not given),-4%,-20%,-1%,0%,3%,-21%
CCC(CO)Nc1ccn2nc(-c3cc(OC)c(OC)c(OC)c3)cc2n1 (stereo not given),/,15µM*,-7%,/,?,/
COCC(=O)Nc1ccc(OC)c(Cl)c1,-4%,3%,-8%,/,-3%,-10%
CSc1ccc(CN2CCC2(C)C(=O)Nc2ccc3c(c2)OCO3)cc1 (stereo not given),/,?,0%,/,29µM*,/
CC1CCc2sc3ncnc(N4CCN(C)CC4)c3c2C1 (stereo not given),1%,?,-2%,/,?,15%
COc1ccc2[nH]c(=O)c(CN(C(=O)c3cccc(Cl)c3)c3cccc(C)c3)cc2c1,1%,18µM*,/,7%,16µM*,12%
COc1cc(NC(=O)C2=CC(c3cccs3)=NS(=O)(=O)N2C)cc(OC)c1OC,4%,?,-5%,/,?,2%
CC(C)(C)C(=O)Nc1cccc(-c2ncon2)c1,7%,-9%,-4%,-1%,0%,-6%
CCCN1CCN(c2nnc(-n3cccc3C(=O)Nc3ccccc3C(F)(F)F)s2)CC1,1%,21µM*,/,5%,21µM*,-7%
